# Assay results taken from the supplement of paper PMC13172266.
# Counter-ions that a name gives are not always drawn.
# Legend:
# Assay in all cases: cell proliferation relative to vehicle (% of vehicle); higher = less growth inhibition
# Conditions in all cases: 72 h
# [1] = test system: U2932 TK216-resistant clone 2
# Method in brief: (§1)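 Each of 348 targeted inhibitors was tested at 500 nM or 50 nM for 72 h on U2932 cells, both parental and two clones resistant to an ETS-targeting agent. Readout was by MTT with absorbance read on a Cytation 3. Proliferation appears as percent of proliferating cells relative to vehicle (DMSO).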
# [2] = test system: U2932 TK216-resistant clone 3
# Method in brief: as §1
# U2932 parental = test system: U2932 parental
# Method in brief: as §1
compound,measurement,setting,value
CN(CCOc1ccc(CC2SC(=O)NC2=O)cc1)c1ccccn1 (stereo unspecified) [Rosiglitazone],cell proliferation,[1]; 50 nM,100
same,cell proliferation,[1]; 500 nM,101
same,cell proliferation,[2]; 50 nM,98.8
same,cell proliferation,[2]; 500 nM,104
same,cell proliferation,U2932 parental; 50 nM,94
same,cell proliferation,U2932 parental; 500 nM,95.2
CO[C@@H](C)Cn1c(=O)n(C)c2cnc3ccc(-c4cncc(C(C)(C)O)c4)cc3c21,cell proliferation,[1]; 50 nM,79.1
same,cell proliferation,[1]; 500 nM,23.8
same,cell proliferation,[2]; 50 nM,79.2
same,cell proliferation,[2]; 500 nM,30.9
same,cell proliferation,U2932 parental; 50 nM,80.4
same,cell proliferation,U2932 parental; 500 nM,33.6
O=c1c(O)c(-c2ccc(O)c(O)c2)oc2cc(O)cc(O)c12 [Quercetin],cell proliferation,[1]; 50 nM,110
same,cell proliferation,[1]; 500 nM,119
same,cell proliferation,[2]; 50 nM,108
same,cell proliferation,[2]; 500 nM,106
same,cell proliferation,U2932 parental; 50 nM,101
same,cell proliferation,U2932 parental; 500 nM,106
Nc1nc(F)nc2c1ncn2[C@@H]1O[C@H](CO)[C@@H](O)[C@@H]1O [Fludarabine],cell proliferation,[1]; 50 nM,107
same,cell proliferation,[1]; 500 nM,97.8
same,cell proliferation,[2]; 50 nM,103
same,cell proliferation,[2]; 500 nM,96.4
same,cell proliferation,U2932 parental; 50 nM,103
same,cell proliferation,U2932 parental; 500 nM,97.3
Clc1ccc(C2(c3ccc(-c4cn[nH]c4)cc3)CCNCC2)cc1,cell proliferation,[1]; 50 nM,88.5
same,cell proliferation,[1]; 500 nM,48.2
same,cell proliferation,[2]; 50 nM,94.6
same,cell proliferation,[2]; 500 nM,73.6
same,cell proliferation,U2932 parental; 50 nM,93
same,cell proliferation,U2932 parental; 500 nM,75.5
C[C@@H]1CN(CC(=O)Nc2ccc3c(c2)Cc2cccc(-c4cc(=O)cc(N5CCOCC5)o4)c2S3)C[C@H](C)O1,cell proliferation,[1]; 50 nM,102
same,cell proliferation,[1]; 500 nM,101
same,cell proliferation,[2]; 50 nM,103
same,cell proliferation,[2]; 500 nM,97
same,cell proliferation,U2932 parental; 50 nM,105
same,cell proliferation,U2932 parental; 500 nM,111
Nc1cccc2c1C(=O)N(C1CCC(=O)NC1=O)C2=O (stereo unspecified) [Pomalidomide],cell proliferation,[1]; 50 nM,95.8
same,cell proliferation,[1]; 500 nM,94.7
same,cell proliferation,[2]; 50 nM,91
same,cell proliferation,[2]; 500 nM,84.7
same,cell proliferation,U2932 parental; 50 nM,93.2
same,cell proliferation,U2932 parental; 500 nM,84.3
O=C(Nc1cccc(Nc2ncc(Br)c(NCCc3cnc[nH]3)n2)c1)N1CCCC1,cell proliferation,[1]; 50 nM,95.7
same,cell proliferation,[1]; 500 nM,87
same,cell proliferation,[2]; 50 nM,103
same,cell proliferation,[2]; 500 nM,77
same,cell proliferation,U2932 parental; 50 nM,99.6
same,cell proliferation,U2932 parental; 500 nM,68.1
COc1cc(C(=O)N2CCC(N3CCN(C)CC3)CC2)ccc1Nc1ncc2c(n1)N(C)c1ccccc1C(=O)N2C,cell proliferation,[1]; 50 nM,104
same,cell proliferation,[1]; 500 nM,92.2
same,cell proliferation,[2]; 50 nM,100
same,cell proliferation,[2]; 500 nM,100
same,cell proliferation,U2932 parental; 50 nM,105
same,cell proliferation,U2932 parental; 500 nM,101
CCCNC(=O)c1cn2ncnc(Nc3cc(C(=O)NC4CC4)ccc3C)c2c1C,cell proliferation,[1]; 50 nM,104
same,cell proliferation,[1]; 500 nM,98.2
same,cell proliferation,[2]; 50 nM,105
same,cell proliferation,[2]; 500 nM,103
same,cell proliferation,U2932 parental; 50 nM,103
same,cell proliferation,U2932 parental; 500 nM,98.7
CCNc1nc(Nc2cc(F)c(C(=O)N3CCOCC3)cc2OC)ncc1C(F)(F)F,cell proliferation,[1]; 50 nM,101
same,cell proliferation,[1]; 500 nM,97.4
same,cell proliferation,[2]; 50 nM,97.8
same,cell proliferation,[2]; 500 nM,104
same,cell proliferation,U2932 parental; 50 nM,104
same,cell proliferation,U2932 parental; 500 nM,101
Nc1ccn([C@@H]2O[C@H](CO)[C@@H](O)[C@@H]2O)c(=O)n1 [Cytarabine],cell proliferation,[1]; 50 nM,93.7
same,cell proliferation,[1]; 500 nM,24
same,cell proliferation,[2]; 50 nM,93.6
same,cell proliferation,[2]; 500 nM,65.8
same,cell proliferation,U2932 parental; 50 nM,88.9
same,cell proliferation,U2932 parental; 500 nM,36
CCCCCCCCCCCCc1ccc(S(=O)(=O)Nc2nncs2)cc1,cell proliferation,[1]; 50 nM,102
same,cell proliferation,[1]; 500 nM,88.7
same,cell proliferation,[2]; 50 nM,102
same,cell proliferation,[2]; 500 nM,100
same,cell proliferation,U2932 parental; 50 nM,101
same,cell proliferation,U2932 parental; 500 nM,100
"Nc1cc(C(F)(F)F)c(-c2cc(N3CCOCC3)nc(N3CCOCC3)n2)cn1 [BKM120 (NVP-BKM120, Buparlisib)]",cell proliferation,[1]; 50 nM,112
same,cell proliferation,[1]; 500 nM,77.9
same,cell proliferation,[2]; 50 nM,96.2
same,cell proliferation,[2]; 500 nM,72.4
same,cell proliferation,U2932 parental; 50 nM,97.7
same,cell proliferation,U2932 parental; 500 nM,78.5
CCCC(CCC)C(=O)O [Valproic acid sodium salt (Sodium valproate)],cell proliferation,[1]; 50 nM,98.2
same,cell proliferation,[1]; 500 nM,101
same,cell proliferation,[2]; 50 nM,103
same,cell proliferation,[2]; 500 nM,94.2
same,cell proliferation,U2932 parental; 50 nM,106
same,cell proliferation,U2932 parental; 500 nM,97.6
c1ccc(Cn2c(-c3ccc(OC[C@H](C4CCNCC4)n4c(-c5ccccc5)nc5ccccc54)cc3)nc3ccccc32)cc1 [Deltarasin],cell proliferation,[1]; 50 nM,102
same,cell proliferation,[1]; 500 nM,88
same,cell proliferation,[2]; 50 nM,98.8
same,cell proliferation,[2]; 500 nM,83.6
same,cell proliferation,U2932 parental; 50 nM,103
same,cell proliferation,U2932 parental; 500 nM,91.4
N=C1NC(=O)/C(=C/c2ccc(O)cc2)S1 [Mirin],cell proliferation,[1]; 50 nM,103
same,cell proliferation,[1]; 500 nM,94.6
same,cell proliferation,[2]; 50 nM,107
same,cell proliferation,[2]; 500 nM,102
same,cell proliferation,U2932 parental; 50 nM,90.9
same,cell proliferation,U2932 parental; 500 nM,97.3
CCCCOc1c(C(=O)c2c(F)cc(C)cc2F)c[nH]c2nncc1-2,cell proliferation,[1]; 50 nM,78.8
same,cell proliferation,[1]; 500 nM,59.3
same,cell proliferation,[2]; 50 nM,92.2
same,cell proliferation,[2]; 500 nM,58.9
same,cell proliferation,U2932 parental; 50 nM,89.3
same,cell proliferation,U2932 parental; 500 nM,77.1
"O=c1[nH]cc(F)c(=O)[nH]1 [Fluorouracil (5-Fluoracil, 5-FU)]",cell proliferation,[1]; 50 nM,102
same,cell proliferation,[1]; 500 nM,102
same,cell proliferation,[2]; 50 nM,103
same,cell proliferation,[2]; 500 nM,106
same,cell proliferation,U2932 parental; 50 nM,102
same,cell proliferation,U2932 parental; 500 nM,96.2
C=CC(=O)N1C/C(=C\c2ccc([N+](=O)[O-])cc2)C(=O)/C(=C/c2ccc([N+](=O)[O-])cc2)C1,cell proliferation,[1]; 50 nM,31.4
same,cell proliferation,[1]; 500 nM,-1.71
same,cell proliferation,[2]; 50 nM,30.7
same,cell proliferation,[2]; 500 nM,-2.43
same,cell proliferation,U2932 parental; 50 nM,34.3
same,cell proliferation,U2932 parental; 500 nM,1.03
CN(C)CC[C@H](CSc1ccccc1)Nc1ccc(S(=O)(=O)NC(=O)c2ccc(N3CCN(Cc4ccccc4-c4ccc(Cl)cc4)CC3)cc2)cc1[N+](=O)[O-],cell proliferation,[1]; 50 nM,89.5
same,cell proliferation,[1]; 500 nM,39.6
same,cell proliferation,[2]; 50 nM,96.6
same,cell proliferation,[2]; 500 nM,37.4
same,cell proliferation,U2932 parental; 50 nM,92
same,cell proliferation,U2932 parental; 500 nM,61.2
CC(=O)O[C@H]1C(=O)[C@@]2(C)[C@H]([C@H](OC(=O)c3ccccc3)[C@]3(O)C[C@H](OC(=O)[C@H](O)[C@@H](NC(=O)c4ccccc4)c4ccccc4)C(C)=C1C3(C)C)[C@]1(OC(C)=O)CO[C@@H]1C[C@@H]2O [Paclitaxel],cell proliferation,[1]; 50 nM,11.2
same,cell proliferation,[1]; 500 nM,14.3
same,cell proliferation,[2]; 50 nM,6.88
same,cell proliferation,[2]; 500 nM,4.73
same,cell proliferation,U2932 parental; 50 nM,11.2
same,cell proliferation,U2932 parental; 500 nM,9.85
CCn1c2ccccc2c2cc(Nc3ccnc(NCCCN4CCOCC4)n3)ccc21,cell proliferation,[1]; 50 nM,85.4
same,cell proliferation,[1]; 500 nM,91
same,cell proliferation,[2]; 50 nM,74.8
same,cell proliferation,[2]; 500 nM,88.1
same,cell proliferation,U2932 parental; 50 nM,83.6
same,cell proliferation,U2932 parental; 500 nM,91.7
CC(C)Oc1ccc(C(=O)N[C@H](CNC(=O)CN(C)C)Cc2ccc(-c3cn4cccc([C@H](C)O)c4n3)cc2)cc1Cl,cell proliferation,[1]; 50 nM,45.4
same,cell proliferation,[1]; 500 nM,15
same,cell proliferation,[2]; 50 nM,34.3
same,cell proliferation,[2]; 500 nM,14.4
same,cell proliferation,U2932 parental; 50 nM,47.6
same,cell proliferation,U2932 parental; 500 nM,14.6
CNC(=O)c1cc(Oc2ccc(NC(=O)Nc3ccc(Cl)c(C(F)(F)F)c3)cc2)ccn1 [Sorafenib],cell proliferation,[1]; 50 nM,114
same,cell proliferation,[1]; 500 nM,107
same,cell proliferation,[2]; 50 nM,105
same,cell proliferation,[2]; 500 nM,122
same,cell proliferation,U2932 parental; 50 nM,101
same,cell proliferation,U2932 parental; 500 nM,112
Oc1ccc(Nc2nc(-c3ccc(Cl)cc3)cs2)cc1,cell proliferation,[1]; 50 nM,109
same,cell proliferation,[1]; 500 nM,94.9
same,cell proliferation,[2]; 50 nM,111
same,cell proliferation,[2]; 500 nM,103
same,cell proliferation,U2932 parental; 50 nM,97
same,cell proliferation,U2932 parental; 500 nM,95.5
